# Reference: PubChem BioAssay (NCATS)
# A number with no mark means an inactive call. Calls of active or inactive are those of the source. Calls follow the shape of the dose curve; as a rule, active = well fitted curve in the direction sought with a large enough effect; inconclusive = small, poorly fitted or top-dose-only effect, or another doubt; inactive = no such curve, though single readings can be large; an effect the other way counts as inactive or inconclusive.
# Biological target: Alpha-galactosidase (Coffea arabica) (UniProt Q42656)
# Experiment: Counterscreen for Glucocerebrosidase Inhibitors: qHTS Assay for Coffee Bean alpha-Galactosidase at pH 4.5 (AID 957);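 also: plate controls were enzyme alone for no effect and no enzyme for full effect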
# Settings: purified coffee bean alpha-galactosidase, fluorogenic substrate; series mostly up to 76.9 µM; activity change, negative = inhibition: at the top concentration
# Procedure, shortened: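 Coffee bean enzyme (2 nM) with 80 uM 4-methylumbelliferyl alpha-D-galactopyranoside in 50 mM citric acid, 0.005% Tween-20, pH 4.5, 20 min at room temperature; compounds 0.7 nM–77 uM. Stopped at pH 10, fluorescence 365/440 nm; AC50 from Hill fits.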
# Alpha-galactosidase (Coffea arabica), sequence (Q42656 whole entry, looked up): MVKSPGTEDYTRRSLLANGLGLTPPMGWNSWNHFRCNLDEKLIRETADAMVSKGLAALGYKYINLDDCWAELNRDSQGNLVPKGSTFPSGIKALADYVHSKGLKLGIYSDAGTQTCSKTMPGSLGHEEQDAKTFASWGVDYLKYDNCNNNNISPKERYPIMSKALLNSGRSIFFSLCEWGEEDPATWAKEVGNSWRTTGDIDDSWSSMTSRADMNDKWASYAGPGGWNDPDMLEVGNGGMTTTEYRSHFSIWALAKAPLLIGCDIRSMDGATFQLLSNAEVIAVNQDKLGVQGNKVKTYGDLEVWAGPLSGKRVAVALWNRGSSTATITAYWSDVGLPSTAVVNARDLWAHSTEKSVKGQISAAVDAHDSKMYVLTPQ
Structure (SMILES),"activity change, negative = inhibition [%]",outcome
CN(C)C/C=C(\c1ccc(Br)cc1)c1cccnc1,-0.498,
C=CCc1ccccc1OC[C@H](O)CNC(C)C,0.432,
CC(N)=NCCC[C@H](N)C(=O)O,-1.89,
CSc1nc(N)c2ncn([C@@H]3O[C@@H](COP(=O)(O)OP(=O)(O)OP(=O)(O)O)[C@@H](O)[C@H]3O)c2n1,-1.78,
O=C(O)C[C@@H]1CCCc2ccccc2[C@H]1O,1.85,
Nc1nc(Nc2ccccc2)nc2c1ncn2[C@@H]1O[C@@H](CO)[C@H](O)[C@@H]1O,-1.13,
CC[C@@H]1CN2CCc3cc(OC)c(OC)cc3[C@H]2C[C@@H]1C[C@@H]1NCCc2cc(OC)c(OC)cc21,-1,
CN=C(NC#N)Nc1ccc(C2=NNC(=O)C[C@@H]2C)cc1,0.312,
Cn1c(=O)c2c(nc(/C=C\c3cccc(Cl)c3)n2C)n(C)c1=O,-1.01,
Cc1ccc(/C(=C/CN2CCCC2)c2ccccn2)cc1,-2.8,
O=[N+]([O-])c1ccc(CSc2ncnc3c2ncn3[C@@H]2O[C@@H](CO)[C@@H](O)[C@H]2O)cc1,-0.457,
Nc1ccn([C@@H]2O[C@@H](CO)[C@@H](O)[C@H]2O)c(=O)n1,3.58,
O=C(O)CNC(=O)[C@@H](CS)Cc1ccccc1,-1.79,
CC(N)=NCCCC[C@H](N)C(=O)O,-1.83,
CN(C)c1ccc(/C=C2/C(=O)Nc3ccccc32)cc1,-11.7,
Cc1ccc(C(=O)O[C@@H](C(=O)O)[C@@H](OC(=O)c2ccc(C)cc2)C(=O)O)cc1 (tested in a mixture with another compound),0.179,
CSc1ccc2c(c1)[C@H](N1CCN(C)CC1)Cc1ccccc1S2,-7.71,
N[C@H](CCC(=O)N[C@H](CSN=O)C(=O)NCC(=O)O)C(=O)O,0.133,
CCOC(=O)[C@@]12C[C@@H]1/C(=N/O)c1ccccc1O2,4.58,
CCCC[S@@](=N)(=O)CC[C@@H](N)C(=O)O,,inactive
Oc1ccc([C@@H]2CNCc3sccc32)cc1O,0.184,
O=C1NC(O)=NC1(c1ccccc1)c1ccccc1,4.05,
COc1ccc2c(c1)CCC1C2CC[C@]2(C)[C@H](NCCCCCCN3C(=O)C=CC3=O)CC[C@@H]12 (some centres not stated),2.09,

# Biological target: Alpha-galactosidase (Coffea arabica) (UniProt Q42656)
# Experiment: Counterscreen for Glucocerebrosidase Inhibitors: qHTS Assay for Coffee Bean alpha-Galactosidase at pH 5.9 (AID 998);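 also: plate controls were uninhibited enzyme for no effect and no-enzyme basal signal for full effect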
# Settings: coffee bean alpha-galactosidase enzyme assay; series mostly up to 76.9 µM; activity, negative = inhibition: at the top concentration
# Procedure, shortened: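 Green coffee bean enzyme (2 nM final) was incubated with compounds (0.7 nM–77 uM) and 4-methylumbelliferyl alpha-D-galactopyranoside (80 uM) in citrate buffer pH 5.9, 20 min at room temperature. High-pH stop; fluorescence 365/440 nm; AC50 from Hill fits.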
row,Structure (SMILES),"activity, negative = inhibition [%]"
1,CC(=O)O[C@@H]1[C@H]([N+]2(C)CCCCC2)C[C@@H]2[C@@H]3CC[C@@H]4C[C@@H](OC(C)=O)[C@H]([N+]5(C)CCCCC5)C[C@@]4(C)[C@H]3CC[C@]21C,-0.969
2,CC[C@@H]1CN2CCc3cc(OC)c(OC)cc3[C@H]2C[C@@H]1C[C@@H]1NCCc2cc(OC)c(OC)cc21,-0.0024
3,Cc1ccc(C(=O)O[C@@H](C(=O)O)[C@@H](OC(=O)c2ccc(C)cc2)C(=O)O)cc1 (tested in a mixture with another compound),2.36
4,N[C@H](CCC(=O)N[C@H](CSN=O)C(=O)NCC(=O)O)C(=O)O,-2.09
